Molecules are shown by their SMILES. The campaign covered roughly 52,000 compounds. About 4,300 (8.3%) were called active. The sample holds actives, similar compounds and a random draw of the others, so the mix is not that of the screen. Cut-off read from the data, not from the text of the source: active = survival mostly below about 52% (no sharp cut-off); inactive = mostly above about 56%.

The assay relates to DeltatarO mutant. In words: growth inhibition of S. aureus wild type versus tarO mutant, primary screen, teichoic acid synthesis inhibitors, RN4220, OD600 (AID 463173). As to conditions: OD600, 18 h, hits give low values, screened at 18.75 µg/mL (by protocol).
With `COc1ccc(OC)c(NC(=O)c2cc3c(s2)-c2ccccc2SC3)c1`, the survival was 65% (inactive).
Consider `CC(=O)c1ccc(OC(=O)c2c(-c3ccccc3Cl)noc2C)cc1`, for which the survival was 94% (inactive).
On to `CCN(CC)c1cc(C)c2cc(NC(=O)c3ccc(OC)c(OC)c3)ccc2n1`, for which the survival is 35% (active).
With `CC(NC(=O)c1ccc(F)cc1)c1nc2ccccc2[nH]1` (stereo not drawn), the survival was 83% (inactive).
Consider `O=C(Nc1ccc(OC(F)(F)F)cc1)C1CCN(S(=O)(=O)c2ccc3[nH]c(=O)ccc3c2)CC1`, for which the survival was 92% (inactive).
`CC(C)CC(=O)Nc1cccc(-c2nc3ccccc3[nH]2)c1`: the survival is 68% (inactive).
For the compound `Cc1ccc2oc(C(=O)Nc3c(C(=O)c4ccc(C)c(F)c4)oc4ccccc34)cc(=O)c2c1`, the survival was 58% (inactive).
In the case of `CCCCOc1ccc(CN2C(=O)C(=O)c3cc(Br)cc(C)c32)cc1OC`, the survival is 49% (inactive).
Regarding `COc1ccc(-c2nc3cc(C)ccn3c2NC(=O)c2ccc(F)cc2)cc1`, the survival was 37% (active).
In the case of `Cc1cccc(N2CCN(c3ncnc4c3nc3n4CCCCC3)CC2C)c1` (stereo not drawn), the survival was 101% (inactive).
On to `CN(C)CCNc1ccc(Cl)nn1`, for which the survival is 96% (inactive).
Turning to `CCn1c(C(=O)NCCc2ccc(S(N)(=O)=O)cc2)cc2sc(Cl)cc21`, the survival is 71% (inactive).
In the case of `N#Cc1ccc(-c2cccs2)nc1SCc1ccc(Cl)cc1Cl`, the survival is 74% (inactive).
As to `CC(C)n1c(N2CCN(Cc3ccc(Cl)cc3)CC2)nc2ccccc21`, the survival was 83% (inactive).
On to `CC(C)COC(=O)Nc1ccc2c(c1)OCO2`, for which the survival was 62% (inactive).
Regarding `CCN(CC)S(=O)(=O)c1ccc2c(c1)nc(CN(C)C(=O)c1cccc(Cl)c1)n2C`, the survival is 71% (inactive).
With `COc1ccc(OCC(=O)N(Cc2ccc(C)o2)C2CCS(=O)(=O)C2)cc1` (stereo not drawn), the survival was 85% (inactive).
As for `CCc1nn(CC(=O)NCCc2ccc(Cl)cc2)c(=O)c2cc3c(OC)cccc3n12`, the survival is 75% (inactive).
Turning to `CCC(=O)N1CCc2cc(Br)cc(S(=O)(=O)NCCc3ccc(C)cc3)c21`, the survival was 85% (inactive).
For the compound `CCOc1ccc(CNC(=O)c2ccc3c(Cl)c4c(nc3c2)CCCC4)cc1`, the survival is 75% (inactive).
Regarding `CCCCCCC1CC=C(C(=O)O)CC1` (stereo not drawn), the survival was 76% (inactive).
Regarding `COc1ccc(NC(=O)c2c(NC(=O)C(F)(F)F)sc3c2CCCCC3)cc1`, the survival was 2% (active).
Regarding `Cc1ccc(Nc2c(-c3ccsc3)nc3c(C)cccn23)cc1`, the survival was 20% (active).
Turning to `Cc1ccc(NC(=O)C2CCN(c3nn4c(=O)cc(C)nc4s3)CC2)cc1`, the survival was 104% (inactive).
To `COc1cc(-c2nc3sccn3c2Nc2cccc(C)c2)ccc1O` belongs 54% (inactive); to `COc1ccc(Cl)cc1N(C)C(=O)Cc1noc2ccc(C)cc12`, 50% (inactive); to `CCc1ccccc1NC(=O)CN(c1ccccc1OC)S(=O)(=O)c1ccc(C)cc1`, 36% (active).
For the compound `CCn1c(SCC(=O)NC2CCCC2)nnc1-c1ccccc1`, the survival is 75% (inactive).
For `COc1ccc(-c2nnn3c2nc(N2CCCC(C)C2)c2ccccc23)cc1` (stereo not drawn) the value was -3% (active); for `COc1ccccc1CNC(=O)CCc1c(C)nn(-c2ccc(N3CCOCC3)nn2)c1C`, 80% (inactive); for `O=C(c1ccc(CS(=O)c2ccccc2Cl)o1)N1CCN(c2ccccc2F)CC1` (stereo not drawn), 84% (inactive).
Take `CCOc1ccc(NC(=O)CC2Nc3cccc4cccc(c34)NC2=O)cc1` (stereo not drawn): the survival is 37% (active).
As for `Cc1sc2ncn(CC(=O)N3CCN(c4ccccc4F)CC3)c(=O)c2c1S(=O)(=O)N1CCC(C)CC1`, the survival is 74% (inactive).
Take `Cc1c(Cl)cccc1NC(=O)NCCOCCn1c(=O)oc2ccccc21`: the survival was 51% (inactive).
To `O=C(c1noc2c1CCCCC2)N1CCN(c2cccc(C(F)(F)F)c2)CC1` belongs 0% (active); to `Cc1ccc(NC(=O)c2cnc(N3CCCC3)nc2C)cc1F`, 89% (inactive); to `Cn1c(=O)n(C)c2cc(N3CCOCC3)c(NS(=O)(=O)c3ccc(Cl)cc3)cc21`, 75% (inactive).
For `CCc1ccc(CNC(=O)c2ccc3nc(C(C)C)oc3c2)cc1` the value was 82% (inactive); for `CCC1CCCCN1CCCNC(=O)c1cc2c(Cl)nc3ccccc3c2s1` (stereo not drawn), 101% (inactive); for `O=C(NCCc1ccccc1)c1ccc2c(c1)CCN2S(=O)(=O)c1ccccc1`, 38% (active).
As for `Cc1ccc2c(CNCc3cccs3)c(C(=O)O)n(Cc3ccc(F)cc3)c2c1`, the survival is 82% (inactive).
With `CC1CCN(C(=O)c2cnn(-c3ccc(Cl)cc3)c2C2CCN(C(=O)OC(C)(C)C)CC2)CC1`, the survival was 76% (inactive).
With `COc1ccc(NC(=O)C2CCCN(C(=O)c3cnn(-c4ccc(F)cc4)c3-n3cccc3)C2)cc1` (stereo not drawn), the survival is 47% (active).
`Cc1ccc(-n2c(-c3cccc(C)c3)nc3c(cnn3-c3ccccc3)c2=O)cc1`: the survival is 19% (active).
In the case of `CCCCOc1ccc(Cn2c(=O)sc3ccccc32)cc1OC`, the survival was -3% (active).
To `CCOC(=O)c1cc(C)n(CC2CCC(C(=O)Nc3ccc(C)cc3)CC2)c1C` (stereo not drawn) belongs 98% (inactive); to `COc1ccc(NC(=O)CC2C(=O)N(c3cccc(C)c3)C(=O)N2C2CCCCC2)cc1` (stereo not drawn), 69% (inactive).
Consider `Cc1ccc(Cn2c(C(=O)O)c(CNCCc3cccs3)c3ccc(C)cc32)cc1`, for which the survival is 82% (inactive).
As for `CC(C)(C)OC(=O)N1CCC(c2nnc(SCc3ccccc3)o2)CC1`, the survival was 96% (inactive).
With `COc1ccc(NC(=O)N(C(C)C)C2CCN(C(C)=O)CC2)c(OC)c1`, the survival is -2% (active).
For `COc1cccc(NC(=O)CSc2nnc(-c3cccs3)o2)c1` the value was 52% (inactive).
On to `CCOc1ccc(CCNC(=O)CCCn2c(=O)c3cccn3c3cccnc32)cc1OCC`, for which the survival is 93% (inactive).
Take `c1ccc(Nc2nc(-c3ccncc3)cs2)cc1`: the survival was 100% (inactive).
Consider `CCOC(=O)N1CCC(NC(=O)c2c(C)nn(-c3cccc(C)c3)c2-n2cccc2)CC1`, for which the survival is 89% (inactive).
Turning to `Cc1nn(CC(=O)NCc2ccco2)c(=O)c2nn(-c3ccccc3)c(C)c12`, the survival is 92% (inactive).
For `O=C(NCc1ccc(F)cc1)C(=O)NCC(c1ccco1)S(=O)(=O)c1cccs1` (stereo not drawn) the value was 8% (active).
To `Cc1cccc(-c2noc(CSc3nc(-c4ccc(F)cc4)cc(=O)[nH]3)n2)c1` belongs 83% (inactive); to `O=C(Cc1ccccc1F)N1CCC(c2nc3c(nnn3Cc3cccc(Cl)c3)c(=O)[nH]2)CC1`, 44% (active); to `Cc1cccc(N(C)C(=O)Cc2c(C(=O)O)[nH]c3ccccc23)c1`, 134% (inactive).
For `COc1ccc(CCN2C(=O)N(c3ccc(F)cc3)C(=O)C2CC(=O)Nc2ccc(OC)cc2)cc1` (stereo not drawn) the value was 67% (inactive); for `CCOC(=O)c1ccccc1NC(=O)N(Cc1ccc(C)cc1)Cc1cccn1-c1nnc(N2CCCC2=O)s1`, 118% (inactive); for `COC(=O)c1c(C)sc(-c2c(-c3ccc(OC)c(F)c3)[nH]c3c2c(=O)n(C)c(=O)n3C)c1O`, 120% (inactive).
As to `CSc1ccc(CCNC(=O)CCCn2c(=O)c3cccn3c3ccccc32)cc1`, the survival was 42% (active).
With `CC(C)(C)OC(=O)N1CCC(c2c(C(=O)Nc3ccc4c(c3)OCCO4)cnn2-c2ccccc2)CC1`, the survival was 96% (inactive).
For the compound `O=C(Nc1ccc(N2CCOCC2)cc1)c1ncn[nH]1`, the survival was 86% (inactive).
To `CC(C)CC(=O)Nc1nnc(S(=O)(=O)N2c3ccccc3CC2C)s1` (stereo not drawn) belongs 75% (inactive); to `O=c1[nH]c(SCc2c(F)cccc2Cl)nc2c1CCC2`, 74% (inactive).
In the case of `COc1ccc(C2CC(=O)c3cnc4c(-c5ccccc5)c(C)nn4c3C2)cc1OC` (stereo not drawn), the survival was 54% (inactive).
For `CCN(CC)C(=O)c1sc2c(c1C)c(=O)n(CCc1ccccc1)c(=O)n2Cc1cccc(Cl)c1`, the survival is 102% (inactive).
Regarding `Cc1ccc(CN2CCSc3ccc(C(=O)N4CCN(c5ccccc5)CC4)cc32)cc1`, the survival is 63% (inactive).
For `Clc1ccccc1Cn1c(-c2cccs2)nc2ccccc21`, the survival is 11% (active).
Take `CCc1ccc(NC(=O)c2oc3c(c2C)-c2[nH]ncc2CC3)cc1`: the survival is 48% (inactive).
To `CCc1c(C)sc2c1CCN(C(=O)Nc1cc(C)ccc1OC)C2c1ccc(F)cc1` (stereo not drawn) belongs 144% (inactive); to `Cc1ccc(S(=O)(=O)c2cn(CC(=O)Nc3ccc4c(c3)OCO4)c3ccc(F)cc3c2=O)cc1`, 69% (inactive); to `Cc1cccc(C(c2sc3nc(-c4ccco4)nn3c2O)N2CCN(c3ccccc3)CC2)c1` (stereo not drawn), 76% (inactive).
In the case of `Cc1ccc(Nc2nc(C(=O)N3CCC(C)CC3)cs2)cc1`, the survival is 91% (inactive).
Regarding `O=C(COCc1cc(-c2ccc(F)cc2)on1)Nc1cc(Cl)ccc1O`, the survival is 74% (inactive).
Take `O=C(C1CCCCC1)N(Cc1nc2sc3c(c2c(=O)[nH]1)CCCC3)Cc1cccs1`: the survival is 66% (inactive).
For `COc1ccc(S(=O)(=O)CCc2nc3ccccc3n2CC(=O)O)cc1`, the survival is 113% (inactive).
For `COc1ccc(NC(=O)Cn2ccn(-c3ccccc3)c(=O)c2=O)cc1`, the survival is 52% (inactive).
Regarding `Cc1ccc(N2CCN(S(=O)(=O)c3nnc(NC(=O)c4ccccc4)s3)CC2)cc1`, the survival was 57% (inactive).
For the compound `COc1ccc(OCC(=O)N2CCN(C(=O)c3cccc(OC)c3)CC2)cc1`, the survival is 72% (inactive).
As to `Cc1ccc(-c2cc3ncc(C(=O)c4cc(Cl)c(C)cc4O)cn3n2)cc1`, the survival is 84% (inactive).
For `COc1cccc(Nc2cc(C)nc3ccccc23)c1`, the survival was 109% (inactive).
As to `O=C(/C(=N/O)n1cncn1)c1ccc(Cl)cc1Cl`, the survival is 72% (inactive).
For `CCOc1ccc(OCC)c(NC(=O)c2csc3c2CCCC3)c1`, the survival is -2% (active).
In the case of `Cc1ccccc1OCCSc1nc2ccc(NC(=O)c3cccc(F)c3)cc2s1`, the survival was 100% (inactive).
Regarding `CC(C(=O)Nc1cccc(C#N)c1)n1nc(-c2ccccc2)c2c(c1=O)CCCC2` (stereo not drawn), the survival was 20% (active).
Take `CCN(CC)CCNC(=O)CSc1nc2nc(C)c(Cc3ccccc3)c(C)n2n1`: the survival was 86% (inactive).
To `N#C/C(=C/c1ccc(-c2ccc(Cl)c(C(=O)O)c2)o1)C(=O)NC1CCCC1` belongs 96% (inactive); to `COc1cccc(CNC(=O)c2cc3cccc4c3n2CC(C)S4)c1OC` (stereo not drawn), 84% (inactive); to `CCCCNC(=O)c1cnn2c(C)c(Cc3c(F)cccc3Cl)c(C)nc12`, 135% (inactive).
To `COc1ccccc1CNC(=O)Nc1ccc2c(c1)N(C)C(=O)c1ccccc1S2` belongs 70% (inactive); to `CCN(Cc1ccccc1)C(=O)CN1C(=O)COc2ccc(S(=O)(=O)N3CCOCC3)cc21`, 98% (inactive); to `CN(C)c1ccc(-c2nc3ccccn3c2Nc2ccc3c(c2)OCCO3)cc1`, 81% (inactive).
In the case of `CCOc1ccc(-c2nnn(CC(=O)NC3CCCCC3)n2)cc1`, the survival was 75% (inactive).
As to `COC(=O)c1ccc(NC(=O)NC(C)c2c(-n3cccc3)sc(C)c2C)cc1` (stereo not drawn), the survival was 52% (inactive).
On to `CCc1ccc2oc(-c3cc(NC(=O)c4cccs4)ccc3Cl)nc2c1`, for which the survival is 19% (active).

The values are drawn from PubChem BioAssay AID463173 (ICCB-Longwood Screening Facility, Harvard Medical School, 2010).
